Assay results from PubChem BioAssay (NCATS).
Active and inactive are the calls of the source. The call rests on the fitted dose curve; in most records, active means well fitted curve in the direction sought with a large enough effect; inconclusive means small, poorly fitted or top-dose-only effect, or another doubt; inactive means no such curve, though single readings can be large; an effect the other way counts as inactive or inconclusive.

Biological target: Galactokinase (Homo sapiens) (UniProt P51570)
Sequence (P51570 whole entry, looked up): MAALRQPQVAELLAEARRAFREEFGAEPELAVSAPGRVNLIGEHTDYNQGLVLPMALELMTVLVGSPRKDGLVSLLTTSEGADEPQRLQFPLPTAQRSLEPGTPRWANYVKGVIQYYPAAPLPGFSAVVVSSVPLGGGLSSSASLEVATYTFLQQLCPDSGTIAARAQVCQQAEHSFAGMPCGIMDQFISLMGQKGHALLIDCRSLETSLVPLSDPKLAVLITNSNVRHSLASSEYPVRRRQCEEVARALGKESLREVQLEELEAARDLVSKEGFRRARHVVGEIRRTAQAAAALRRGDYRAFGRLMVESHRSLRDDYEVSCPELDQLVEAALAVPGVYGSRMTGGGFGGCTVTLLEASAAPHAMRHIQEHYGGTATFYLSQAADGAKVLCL
Assay: qHTS Validation Assay for Inhibitors of Human Galactokinase (GALK) (AID 493189); further: 0% is about no effect
Conditions: purified human GALK enzyme activity, qHTS 7-point titration; series mostly up to 57.5 µM; activity change, negative = inhibition: at the top concentration
Procedure, shortened: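 GALK (5 nM) with 35 uM ATP and 100 uM galactose in HEPES pH 8.0 with MgCl2, NaCl, DTT and BSA. Reaction ran 1 h at room temperature. Residual ATP read by Kinase-Glo Plus luminescence.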

SMILES | activity change, negative = inhibition
Clc1cccc(N2CCNCC2)c1 | 3.13% (inactive)
CCn1cc(C(=O)O)c(=O)c2ccc(C)nc21 | 3.35% (inactive)
COC[C@H]1OC(=O)c2coc3c2[C@@]1(C)C1=C(C3=O)C2CCC(=O)[C@@]2(C)C[C@H]1OC(C)=O (stereo partly drawn) | 27.5% (inactive)
CC[N+](CC)(CC)CC | -11% (inactive)

Biological target: Phosphoglycerate kinase, glycosomal (Trypanosoma brucei brucei) (UniProt P07378)
Sequence (P07378 whole entry, looked up): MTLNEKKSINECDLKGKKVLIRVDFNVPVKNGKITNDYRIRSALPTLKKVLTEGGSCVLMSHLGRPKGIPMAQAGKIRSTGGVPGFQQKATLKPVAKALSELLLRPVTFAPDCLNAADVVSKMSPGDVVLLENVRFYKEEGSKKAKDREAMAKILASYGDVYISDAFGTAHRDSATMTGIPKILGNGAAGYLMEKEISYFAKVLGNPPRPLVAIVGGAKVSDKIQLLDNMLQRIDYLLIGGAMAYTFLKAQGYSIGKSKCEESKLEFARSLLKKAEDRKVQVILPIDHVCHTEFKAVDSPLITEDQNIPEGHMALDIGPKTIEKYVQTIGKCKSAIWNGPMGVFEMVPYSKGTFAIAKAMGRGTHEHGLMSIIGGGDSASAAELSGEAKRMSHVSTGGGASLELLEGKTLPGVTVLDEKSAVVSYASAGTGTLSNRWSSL
Assay: qHTS Validation Assay to Find Inhibitors of Phosphoglycerate Kinase (AID 504547); further: potency means the concentration at half of the fitted maximal effect;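 on activity, negative = inhibition: control wells lack PGK and mark full inhibition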
Conditions: enzymatic PGK inhibition, coupled luminescence read-out; series mostly up to 57.5 µM; activity, negative = inhibition: at the top concentration
Procedure, shortened: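 Inhibition of the enzyme is judged by a Kinase-Glo Plus luminescent signal following a one-hour incubation at room temperature. Because 1,3-BPG is unstable, it is made in situ by GAPDH at 100nM final; no-PGK wells define the baseline.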

SMILES | Potency | activity, negative = inhibition
O=c1c(O)c(-c2ccc(O)c(O)c2)oc2cc(O)cc(O)c12 | 7.57 µM (active) | 
COC[C@H]1OC(=O)c2coc3c2[C@@]1(C)C1=C(C3=O)C2CCC(=O)[C@@]2(C)C[C@H]1OC(C)=O (stereo partly drawn) |  | 8.42% (inactive)
CC(=O)[C@H]1CC[C@H]2[C@@H]3CC[C@H]4C[C@](C)(O)CC[C@]4(C)[C@H]3CC[C@]12C |  | 8.64% (inactive)

Test system: not listed separately
Assay: Inducers of the Endoplasmic Reticulum Stress Response (ERSR) in human glioma: Validation (AID 504836); further: 0% is about no effect
Conditions: human glioma cells, ER stress response reporter; series mostly up to 38.3 µM; activation: at the top concentration
Procedure, shortened: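 ERSR induction read as luciferase luminescence (Bright-Glo, 10 min at room temperature) in stably transfected human U87-MG glioma cells exposed to compounds for 16 h, using GRP78 as sensor.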

SMILES | activation
Fc1ccc([C@@H]2CCNC[C@H]2COc2ccc3c(c2)OCO3)cc1 | -1.25% (inactive)
CN[C@H]1CC[C@@H](c2ccc(Cl)c(Cl)c2)c2ccccc21 | -4.06% (inactive)
OCCN1CCN(CCCN2c3ccccc3Sc3ccc(C(F)(F)F)cc32)CC1 | -3.22% (inactive)
CC/C(=C(\c1ccccc1)c1ccc(OCCN(C)C)cc1)c1ccccc1 | -1.38% (inactive)
Cc1cn[nH]c1 | -1.52% (inactive)
O=c1c(O)c(-c2ccc(O)c(O)c2)oc2cc(O)cc(O)c12 | 7.54% (inactive)
COc1ccccc1OCC(O)CN1CCN(CC(=O)Nc2c(C)cccc2C)CC1 (stereo not drawn) | 1.07% (inactive)
O=C(O)COCCN1CCN(C(c2ccccc2)c2ccc(Cl)cc2)CC1 (stereo not drawn) | 1.45% (inactive)
O=C(NCCN1CCOCC1)c1ccc(Cl)cc1 | -0.719% (inactive)
CC(C(=O)O)c1cccc(C(=O)c2ccccc2)c1 (stereo not drawn) | -1.11% (inactive)
CC(=O)[C@]1(O)Cc2c(O)c3c(c(O)c2[C@@H](O[C@H]2C[C@H](N)[C@H](O)[C@H](C)O2)C1)C(=O)c1ccccc1C3=O | -7.63% (inactive)
